LGR2 inh – Drosophila LGR2 receptor signaling inhibition | actives 0.35% (n = 380,000) | HEK293 LGR2, CRE-luciferase, bursicon-stimulated, 4 h | inhibition, % at 9.99 µM;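 active = drop in luminescence signal, shown as inhibition above about 50% in the replicate tests, limit read from the data, passing the limit was not always enough; inconclusive = probably only some replicates passing the limit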;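 also: agonist challenge used bursicon conditioned medium at about half maximal strength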
TROY signal inh – inhibitors of TROY-dependent NF-kB signaling; Q293 LMP1-TROYcd NF-kB luciferase reporter, 4 h; inhibition, % at 10 µM; actives 0.98% (n = 360,000); AID 1347056;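 active = compounds whose plate-normalised and pattern-corrected inhibition of the luciferase reporter signal at the single screening dose is 50% or more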
TWEAK Fn14 block – blocks TWEAK-Fn14 interaction in a reporter cell assay; TWEAK-stimulated Fn14 reporter cells, luciferase luminescence, 8 h; actives 2% (n = 360,000); AID 1159606; inhibition, % at 10 µM; in the data active = inhibition above about 50%
HSP90 refold inh – HSP90 refolding inhibition in rabbit reticulocyte lysate; luciferase refolding luminescence, 3 h; inhibition, % at 5.6 µM; actives 0.91% (n = 290,000); AID 1789;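 active = inhibition above the screen-wide mean plus 3 SD, computed separately per campaign, cut at about 16% in these data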;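 also: 0% = DMSO wells and 100% = 60 µM geldanamycin wells; inhibitors lower the luminescence because luciferase stays unfolded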
HSP90 confirm – HSP90 inhibition, confirmation assay | rabbit reticulocyte lysate, luciferase refolding luminescence, 3 h | actives 64% (n = 2,300) | inhibition, % at 5.9 µM | shares compounds with HSP90 refold inh; in the data active = inhibition above about 18%;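 also: 0% = vehicle wells and 100% = reference inhibitor wells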
FLuc counter – firefly luciferase inhibition, HSP90 counter-screen; shares compounds with HSP90 refold inh; actives 48% (n = 2,300); inhibition, % at 5.9 µM; purified native firefly luciferase, luminescence;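 active = inhibition above the mean inhibition of all tested sample wells plus 3 SD, cut at about 10% in these data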;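 also: 0% = DMSO with luciferase and 100% = wells lacking luciferase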
Target sequence (P08659 whole entry, looked up): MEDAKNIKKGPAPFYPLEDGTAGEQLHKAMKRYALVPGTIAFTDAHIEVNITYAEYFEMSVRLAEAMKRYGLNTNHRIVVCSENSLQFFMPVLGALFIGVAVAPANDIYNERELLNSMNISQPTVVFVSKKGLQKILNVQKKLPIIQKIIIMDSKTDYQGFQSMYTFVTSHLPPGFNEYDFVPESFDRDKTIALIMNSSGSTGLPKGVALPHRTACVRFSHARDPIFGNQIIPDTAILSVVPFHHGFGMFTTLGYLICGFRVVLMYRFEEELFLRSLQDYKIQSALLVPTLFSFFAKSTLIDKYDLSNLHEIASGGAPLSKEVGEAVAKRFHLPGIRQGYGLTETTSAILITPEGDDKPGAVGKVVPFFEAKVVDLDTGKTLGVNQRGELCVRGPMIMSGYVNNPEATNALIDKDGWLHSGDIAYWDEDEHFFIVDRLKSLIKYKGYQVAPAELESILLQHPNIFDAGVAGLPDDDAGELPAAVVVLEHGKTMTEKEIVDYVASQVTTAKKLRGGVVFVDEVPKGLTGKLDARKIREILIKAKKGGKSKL
Starred values were filed as active, the others as inactive; ? = inconclusive; nt = no result given. The list is not random: actives were taken first. Their share in the collection is about 2.2%.

SMILES	LGR2 inh	TROY signal inh	TWEAK Fn14 block	HSP90 refold inh	HSP90 confirm	FLuc counter
O=C(O)CCNC(=O)/C(=C/c1ccco1)NC(=O)c1ccco1	1	3	5	30*	2	-2
O=c1c2ccccc2cnn1Cc1nnc(-c2cccs2)o1	-14	-4	10	19*	-1	-5
Cn1c2ccccc2c(=O)c2cc(C#CC3(O)CCCCC3)ccc21	82*	88*	90*	72*	76*	71*
COc1ccc(C/C(C)=N/NC(=S)Nc2ccccc2F)cc1	-33	79*	71*	36*	48*	35*
CCCCN(CC)C(=O)c1cc2cc3ccc(OC)cc3nc2o1	nt	-22	-36	1	nt	nt
CCC(=O)c1ccc(OCc2ccc(C(=O)OC)cc2)cc1	-27	-40	15	30*	62*	-3
Cc1ccc(S(=O)(=O)N(C)C[C@@H]2OCCCC[C@H](C)Oc3ccc(NC(=O)Nc4ccc(F)cc4)cc3C(=O)N([C@H](C)CO)C[C@@H]2C)cc1	14	nt	nt	nt	nt	nt
COc1ccc(/C=N/Nc2ncccc2[N+](=O)[O-])c(OC)c1	66*	52*	72*	51*	70*	62*
Cc1ccccc1C(=O)Nc1ccc2c(c1)OCO2	nt	-4	44	22*	36*	15*
COc1ccc(NC(=O)c2ccc3c(c2)OCO3)cc1	-26	-24	34	19*	27*	14*
CN=c1scc(-c2cccs2)n1/N=C/c1ccc(O)c(O)c1O	-23	89*	87*	24*	87*	78*
CNC(=S)N/N=C/c1ccc(-c2cccc(C(=O)O)c2)o1	65*	-45	-35	26*	15	0
COc1cccc2cc(-c3csc(NC(=O)CCC(=O)NCCCN4CCC(C)CC4)n3)c(=O)oc12	-2	21	59*	27*	2	-15
COc1cc(/C(C)=N/Nc2ccc(C(=O)O)cc2)cc(OC)c1OC	-17	35	21	25*	43*	34*
O=C(Nc1ccc2c(c1)OCCO2)Nc1ccc2c(c1)OCO2	2	-13	51*	19*	41*	30*
O=C(Nc1ccc(Br)cn1)c1coc(=O)c(Br)c1	nt	-27	-15	30*	21*	-6
C/C=C/c1cnc2c(c1)C(=O)N([C@@H](C)CO)C[C@H](C)[C@@H](CN(C)C(=O)C1CCC1)O2	-13	nt	nt	nt	nt	nt
C/C=C(/C)C(=O)OC1CC(C)(C)C[C@H]2C3=CC[C@@H]4[C@@]5(C)CCC(O[C@@H]6O[C@@H](C(=O)O)[C@@H](O)C(O[C@@H]7OC[C@H](O)[C@@H](O)[C@@H]7O[C@@H]7OC(CO)C(O)[C@@H](O)[C@@H]7O)C6O[C@@H]6OC(CO)C(O)C(O)C6O)[C@@](C)(CO)[C@@H]5CC[C@]4(C)[C@]3(C)CC(O)[C@@]12CO (stereo not given in full)	nt	0	-12	nt	nt	nt
C[C@H]1CN([C@@H](C)CO)C(=O)Cc2cc(NC(=O)CCCCCC(=O)Nc3ccccc3N)ccc2O[C@@H]1CN(C)Cc1ccccc1	9	nt	nt	nt	nt	nt
NNC(=O)c1cn2ccccc2n1	nt	-28	-17	-2	nt	nt
CC(C)NC(=O)N(C)C[C@@H]1Oc2ccc(NC(=O)Cc3ccccc3)cc2C(=O)N([C@H](C)CO)C[C@@H]1C	7	nt	nt	nt	nt	nt
O=C(Nc1ccccc1)c1cccc(C(=O)Nc2ccccc2)n1	24	2	2	-1	nt	nt
COc1ccc(C(=O)Nc2ccccc2C(=O)N/N=C/c2ccncc2)cc1OC	?	-17	9	29*	61*	19*
Cc1cc(C(=O)O)ccc1N/C=C1\CCCC(C)C1=O (stereo not given)	nt	nt	25	34*	70*	32*
COc1cccc(S(=O)(=O)NCc2ccc(C(=O)Nc3ccc(Cl)cc3)cc2)c1	1	36	41	2	nt	nt
SMILES	LGR2 inh	TROY signal inh	TWEAK Fn14 block	HSP90 refold inh	HSP90 confirm	FLuc counter
O=C(NCC(c1cccs1)N1CCOCC1)c1cccc([N+](=O)[O-])c1 (stereo not given)	16	3	6	67*	-7	-6
CC(C)CC#Cc1cnc2c(c1)C(=O)N([C@@H](C)CO)C[C@H](C)[C@@H](CN(C)Cc1ccccn1)O2	-4	nt	nt	nt	nt	nt
Cc1noc(C)c1S(=O)(=O)N(C)C[C@@H]1OCCCC[C@H](C)Oc2ccc(NC(=O)C3CCCCC3)cc2C(=O)N([C@H](C)CO)C[C@H]1C	7	nt	nt	nt	nt	nt
COc1ccc2nc(C)cc(N/N=C/c3ccccc3)c2c1	nt	-71	-113	nt	nt	nt
CCc1nnc2n1N=C(c1ccc(-c3ccc(Cl)cc3Cl)o1)CS2	nt	nt	nt	2	nt	nt
C[C@@H]1CN([C@@H](C)CO)C(=O)c2cc(NS(=O)(=O)c3cn(C)cn3)ccc2O[C@@H](C)CCCCO[C@H]1CN(C)C(=O)CCCN(C)C	-4	nt	nt	nt	nt	nt
CN(C)S(=O)(=O)c1ccc(C(=O)Nc2nnc(SCC(=O)NCC3CCCO3)s2)cc1 (stereo not given)	21	-26	-1	-3	nt	nt
CC(C)C#Cc1ccc2c(c1)O[C@H](CN(C)C(=O)C1CC1)[C@@H](C)CN([C@H](C)CO)S2(=O)=O	-8	nt	nt	nt	nt	nt
